For 20 molecules, growth inhibition results are on record in PubChem BioAssay (NCI).

Assay [1] is described as follows: NCI Yeast Anticancer Drug Screen. Data for the rad50 strain (AID 155).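 Also: 0% = growth of vehicle-only cultures of the same strain.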 The following applies: S. cerevisiae rad50 strain growth inhibition; at 50.0 µM; hits give high values. An outline of the steps:
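Growth of the mutant yeast was measured after compound exposure and referenced to vehicle-treated cultures.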

Assay [2] in a line: NCI Yeast Anticancer Drug Screen. Data for the mec2-1 strain (AID 157). The following applies: S. cerevisiae mec2-1 strain, at 50.0 µM, hits give high values. An outline of the steps: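 mec2-1 yeast strain, carrying an alteration in DNA damage repair or cell cycle control, was exposed to compounds; growth inhibition was measured relative to vehicle-treated controls.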
Assay [3] can be described thus: NCI Yeast Anticancer Drug Screen. Data for the sgs1 mgt1 strain (AID 161).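 Also: 0% = growth of cultures given vehicle only.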 As to conditions: S. cerevisiae sgs1 mgt1 strain, at 50.0 µM, hits give high values. A digest of the protocol:
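Percent growth inhibition was derived by comparing compound-exposed mutant yeast with vehicle-exposed cultures. The strain carries alterations in DNA damage repair.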

Assay [4] is described as follows: NCI Yeast Anticancer Drug Screen. Data for the cln2 rad14 strain (AID 165).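 Also: 0% = growth equal to vehicle treated cultures.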 As to conditions: S. cerevisiae cln2 rad14 strain, at 50.0 µM, hits give high values. A digest of the protocol: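 Yeast carrying cln2 and rad14 alterations (cell cycle control and DNA damage repair) were exposed to compounds. Growth inhibition was measured against vehicle-treated controls.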

Assay [5] in a line: NCI Yeast Anticancer Drug Screen. Data for the bub3 strain (AID 167). As to conditions: S. cerevisiae bub3 mutant strain, at 50.0 µM, hits give high values. An outline of the steps: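 Whole-cell yeast assay. The mutant strain was incubated with compounds, and growth inhibition was determined by comparison with vehicle-treated cells.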
A short description of assay [6]: NCI Yeast Anticancer Drug Screen. Data for the mlh1 rad18 strain (AID 175). The following applies: S. cerevisiae mlh1 rad18 strain growth inhibition; at 50.0 µM; hits give high values. An outline of the steps: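 Growth inhibition of the yeast strain was measured after compound exposure and expressed relative to vehicle-treated controls. The strain carries defined defects in DNA damage repair.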

The structures appear in SMILES notation. About 79,000 compounds went through this panel and 15% of them were active in at least one assay; those are over-represented in the sample as a whole. Unmarked numbers belong to inactive results. Active and inactive are the calls of the source. Rule as the data show it: active = growth inhibition above about 70%; inactive = the rest.

`CC1(C)N=C(/C=N/O)C(C)(C)N1O`: the growth inhibition in assay [1] was 6.65%; in assay [2], 0.55%; in assay [3], 6.15%; in assay [4] it was 6.3%; in assay [5] it was -4.95%; in assay [6], -18.7%.
`NNC(=O)C(=O)Nc1nccs1`: the growth inhibition in assay [1] is 0.65%; in assay [2], 0.85%; in assay [3] it was 2.05%; in assay [4], 6.95%; in assay [5], -5.3%; in assay [6] it was -4.6%.
Take `CO/N=C1\CC(NC(=O)CNC(=O)OC(C)(C)C)c2ccsc21` (stereo not given): the growth inhibition in assay [1] was 1.45%; in assay [2], 5.9%; in assay [3], 6.6%; in assay [4] it was 4.3%; in assay [5] it was -1.7%; in assay [6], 28.4%.
`CCOC(=O)c1cnc(NCCCNc2ncc(C(=O)OCC)c(=O)[nH]2)[nH]c1=O`: the growth inhibition in assay [1] is -2.65%; in assay [2], 4%; in assay [3], -2.6%; in assay [4] it was -44.9%; in assay [5] it was 3.8%; in assay [6], 10.3%.
Regarding `COc1ccc(C(=O)c2c(C(=O)O)ccc3ccccc23)cc1`, the growth inhibition is 9.55% in assay [1]; 2.25% in assay [2]; 11.3% in assay [3]; -39.3% in assay [4]; 6.75% in assay [5]; -21.5% in assay [6].
As for `CC1=CC(=O)C2C(C)(C)CCCC2(C)C1(O)CCc1ccoc1` (stereo not given), the growth inhibition was 96.2% (active) in assay [1]; 88% (active) in assay [2]; 93.4% (active) in assay [3]; 92.2% (active) in assay [4]; 89.7% (active) in assay [5]; 96.8% (active) in assay [6].
Turning to `COC(=O)C1C2C=CC(C1C(=O)O)C1C(Br)=C(Br)C21` (stereo not given), the growth inhibition in assay [1] is 20.4%; in assay [2], 10.9%; in assay [3] it was -8.05%; in assay [4] it was -10.1%; in assay [5] it was 1.9%; in assay [6] it was -8.45%.
Turning to `Cc1cc(C)n(-c2ccc([N+](=O)[O-])cn2)n1`, the growth inhibition in assay [1] is 4.55%; in assay [2] it was 12%; in assay [3], -1.3%; in assay [4], -8.2%; in assay [5], 9.85%; in assay [6], 5.25%.
With `CC(C)c1cccc(C(C)C)c1NC(=O)C(=O)C(C(=O)c1ccccc1-c1ccccc1)C1OC(=O)c2ccccc21` (stereo not given), the growth inhibition in assay [1] is 8.2%; in assay [2] it was 3.8%; in assay [3], 19.6%; in assay [4], -49.2%; in assay [5], -3.05%; in assay [6], 8%.
For the molecule `CC(O)C(C)[N+](=O)[O-]` (stereo not given), the growth inhibition was 9.4% in assay [1]; 0.5% in assay [2]; -2.8% in assay [3]; 11.6% in assay [4]; 5.7% in assay [5]; -1.05% in assay [6].
Consider `Cn1c(C=O)cc2c(Cl)nccc21`, for which the growth inhibition in assay [1] was -35.5%; in assay [2], -17.4%; in assay [3], -11.8%; in assay [4], -54.9%; in assay [5] it was -10.1%; in assay [6], -1.15%.
As to `Nc1cc2c3c(cccc3c1Br)C(=O)OC2=O`, the growth inhibition was 99.5% (active) in assay [1]; 99.8% (active) in assay [2]; 99.7% (active) in assay [3]; 99.3% (active) in assay [4]; 99.7% (active) in assay [5]; 99.5% (active) in assay [6].
Consider `COC(=O)/C(C#N)=C(/NCc1ccccc1)Nc1ccccc1`, for which the growth inhibition in assay [1] is 20.8%; in assay [2], -13.1%; in assay [3] it was -8.2%; in assay [4] it was 11.4%; in assay [5], 43.6%; in assay [6] it was 21.4%.
Regarding `O=[N+]([O-])c1ccc2c(c1)nc(-c1ccccn1)n2CCc1ccncc1`, the growth inhibition was 95.2% (active) in assay [1]; 98.7% (active) in assay [2]; 99% (active) in assay [3]; 87% (active) in assay [4]; 56.2% in assay [5]; 99.2% (active) in assay [6].
Take `CCOC(=O)Sc1nccn1C`: the growth inhibition was 8.05% in assay [1]; -19.2% in assay [2]; 3.25% in assay [3]; -4.7% in assay [4]; -13.2% in assay [5]; -0.45% in assay [6].
For `CCOC(=O)C(NC(=O)C(CCCCNP(=O)(OCC)OCC)NC(=O)C(C)NC(C)=O)C(C)C` (stereo not given), the growth inhibition is -10.7% in assay [1]; -10.4% in assay [2]; -8.4% in assay [3]; -25.6% in assay [4]; -1.35% in assay [5]; 3.75% in assay [6].
`c1ccc2c(c1)CC1C3c4ccccc4C(c4ccccc43)C1C2` (stereo not given): the growth inhibition in assay [1] is -12.1%; in assay [2] it was 3.1%; in assay [3] it was -8.95%; in assay [4], 8.35%; in assay [5], -16.2%; in assay [6], -25.1%.
As to `CSC(=N)N1N=C2c3ccccc3CC[C@@H]2[C@@H]1c1ccccc1`, the growth inhibition in assay [1] was -0.1%; in assay [2] it was -7.3%; in assay [3], -18.9%; in assay [4] it was 38%; in assay [5], -10.8%; in assay [6], -18.4%.
For the molecule `CCCCCCCCCCCCCCCCOCC(COP(=O)(O)OCC1OC(n2cc(CC)c(=O)[nH]c2=O)CC1O)OC(=O)CCCCCCCCCCCCCCC` (stereo not given), the growth inhibition in assay [1] is -0.45%; in assay [2], -5.55%; in assay [3] it was 5.25%; in assay [4], 3.15%; in assay [5], -15.1%; in assay [6] it was -65%.
With `Cc1c(Br)cc(C(=O)O)c(O)c1Br`, the growth inhibition in assay [1] is -4.95%; in assay [2], 2.05%; in assay [3] it was 19.6%; in assay [4], -29.2%; in assay [5], -26.6%; in assay [6], 3.05%.
